# Experimental data as given in PubChem BioAssay (EPA / NIEHS).
# “And” between values parts separate entries of the source, which are not always exact repeats. Equal entries are not always repeated. Records with an inconclusive call do not appear. The source made the active and inactive calls. The calls were made as follows: active = hit-call score of the fitted dose curve at least 0.9, where 1 is the maximum; inconclusive = response in the unintended direction; inactive = score below 0.9.
# Test system: DIO1 (gene 1733)
# Assay: CCTE_GLTED_hDIO1: CCTE's human Deiodinase 1 (DIO1) Inhibition Assay, Great Lakes Toxicology and Ecology Division (GLTED) Lab (AID 2283987);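 also: isolated human DIO1 enzyme in a cell-free setup rather than cells; enzyme activity read as free iodide liberated from substrate via Sandell-Kolthoff colorimetry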
# Procedure, shortened: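 Cell-free human DIO1 enzyme incubated 3 h with test chemical; iodide freed from substrate then measured by Sandell-Kolthoff absorbance. Run in triplicate; loss of signal relative to DMSO taken as inhibition.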
row,SMILES,AC50
1,CCCc1cc(=O)[nH]c(=S)[nH]1,3.82 µM (active) and 5.5 µM (active)
2,Cc1cc(=O)[nH]c(=S)[nH]1,16.4 µM (active)
3,CCCCC(CC)COC(=O)CC(C(=O)OCC(CC)CCCC)S(=O)(=O)O (stereo not given),96.2 µM (active)

# Target: Nucleoli Translocation, AR (gene 367) (UniProt P10275)
# Assay: UPITT_HCI_U2OS_AR_TIF2_Nucleoli_Antagonist: University of Pittsburgh U2OS Androgen Receptor-Transcriptional Intermediary Factor 2 (AR-TIF2) Antagonism High Content Imaging Assay for Nucleoli Translocation (AID 2283997)
# Procedure, shortened: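 Measured quantity was AR-RFP fluorescence localized to nucleoli in engineered U2OS cells also bearing TIF2-GFP, acquired on automated high-content imagers. Primary testing used 20 uM compound; actives were confirmed in triplicate wells.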
# Chain of Nucleoli Translocation, AR (gene 367) (P10275 whole entry, looked up): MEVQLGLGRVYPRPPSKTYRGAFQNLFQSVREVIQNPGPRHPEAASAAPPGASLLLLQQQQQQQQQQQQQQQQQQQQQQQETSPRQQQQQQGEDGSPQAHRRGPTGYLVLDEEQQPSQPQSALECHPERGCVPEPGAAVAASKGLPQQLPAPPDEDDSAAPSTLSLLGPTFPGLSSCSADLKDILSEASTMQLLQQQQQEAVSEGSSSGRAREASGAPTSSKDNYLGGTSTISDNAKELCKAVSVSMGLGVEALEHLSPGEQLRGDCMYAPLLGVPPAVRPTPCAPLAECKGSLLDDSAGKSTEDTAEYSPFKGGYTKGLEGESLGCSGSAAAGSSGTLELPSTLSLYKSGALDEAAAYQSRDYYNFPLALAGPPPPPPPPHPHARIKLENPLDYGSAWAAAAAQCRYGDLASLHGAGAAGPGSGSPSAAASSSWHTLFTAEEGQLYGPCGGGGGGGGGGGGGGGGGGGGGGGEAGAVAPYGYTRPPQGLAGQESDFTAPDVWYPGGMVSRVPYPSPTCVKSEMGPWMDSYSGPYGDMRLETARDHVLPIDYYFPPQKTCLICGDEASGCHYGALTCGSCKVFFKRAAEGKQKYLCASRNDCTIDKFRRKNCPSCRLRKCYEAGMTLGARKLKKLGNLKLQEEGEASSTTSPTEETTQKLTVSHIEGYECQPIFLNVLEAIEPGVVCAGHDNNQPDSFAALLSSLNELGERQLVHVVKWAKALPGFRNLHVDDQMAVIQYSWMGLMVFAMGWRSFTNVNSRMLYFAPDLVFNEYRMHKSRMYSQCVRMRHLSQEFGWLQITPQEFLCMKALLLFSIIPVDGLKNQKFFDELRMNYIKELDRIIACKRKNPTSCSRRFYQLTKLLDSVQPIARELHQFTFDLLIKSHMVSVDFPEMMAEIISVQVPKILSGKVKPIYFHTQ
SMILES,outcome,AC50
CCCCCCCCCCC,inactive,–
CN[C@H]1CC[C@@H](c2ccc(Cl)c(Cl)c2)c2ccc(S(N)(=O)=O)cc21,–,50 µM (active)
COc1ccc(S(=O)(=O)N2C(=O)[C@@](c3ccccc3OC)(N3C[C@H](O)C[C@H]3C(=O)N(C)C)c3cc(Cl)ccc32)c(OC)c1,inactive,–
COc1cc(-c2nc(NC(=O)c3cc4cc(C)cc(C)c4n3CC(=O)O)sc2CCC2CCCCC2)c(OC)cc1Cl,–,11.4 µM (active)
Cc1ccc(C)c(O)c1C,inactive,–
CNC(=O)[C@H]1O[C@@H](n2cnc3c(NCc4cc(Cl)ccc4OCc4cc(C)no4)ncnc32)[C@H](O)[C@@H]1N,inactive,–
Cc1ccc(C)c(C)c1,inactive,–
CCOc1ccc2c(c1)C(C)=CC(C)(C)N2,–,50 µM (active)
COc1cc(C=O)ccc1O,inactive,–
Cc1ccccc1Cl,inactive,–
COc1ccc(C)cc1N,inactive,–
Cc1ccc(N(C)C)cc1,inactive,–
COCCOCCOC,inactive,–
Cc1cccc(C)c1O,inactive,–
Cc1nc(-c2ccc3c(c2)CCN(CCC2CCC(NC(=O)/C=C/c4ccc(F)cc4)CC2)CC3)no1 (stereo not given),inactive,–
Cc1cccc([N+](=O)[O-])c1C,inactive,–
CC(C)(C)c1cc(O)c(C(C)(C)C)cc1O,inactive,–
O=C(O)Cc1ccccc1Nc1c(Cl)cccc1Cl,inactive,–

# Target: Nucleoli Translocation, AR (gene 367) (UniProt P10275)
# Assay: UPITT_HCI_U2OS_AR_TIF2_Nucleoli_Agonist: University of Pittsburgh U2OS Androgen Receptor-Transcriptional Intermediary Factor 2 (AR-TIF2) Agonism High Content Imaging Assay for Nucleoli Translocation (AID 2283998)
# Procedure, shortened: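 U2OS cells expressing RFP-tagged human AR and GFP-tagged TIF2; red fluorescence in nucleoli quantified by high-content imaging. Primary screen at 20 uM final (0.2% DMSO); concentration-response 0.195–50 uM (0.5% DMSO), fitted upward versus DMSO.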
SMILES,outcome,AC50
CCCCCC(=O)O,inactive,–
CN[C@H]1CC[C@@H](c2ccc(Cl)c(Cl)c2)c2ccc(S(N)(=O)=O)cc21,–,12.8 µM (active)
COc1ccc(S(=O)(=O)N2C(=O)[C@@](c3ccccc3OC)(N3C[C@H](O)C[C@H]3C(=O)N(C)C)c3cc(Cl)ccc32)c(OC)c1,inactive,–
COc1cc(-c2nc(NC(=O)c3cc4cc(C)cc(C)c4n3CC(=O)O)sc2CCC2CCCCC2)c(OC)cc1Cl,inactive,–
Cc1ccc(C)c(O)c1C,inactive,–
CNC(=O)[C@H]1O[C@@H](n2cnc3c(NCc4cc(Cl)ccc4OCc4cc(C)no4)ncnc32)[C@H](O)[C@@H]1N,inactive,–
Cc1ccc(C)c(C)c1,inactive,–
CCOc1ccc2c(c1)C(C)=CC(C)(C)N2,inactive,–
COc1cc(C=O)ccc1O,inactive,–
Cc1ccccc1Cl,inactive,–
Cc1ccc(N(C)C)cc1,inactive,–
COCCOCCOC,inactive,–
Cc1cccc(C)c1O,inactive,–
Cc1nc(-c2ccc3c(c2)CCN(CCC2CCC(NC(=O)/C=C/c4ccc(F)cc4)CC2)CC3)no1 (stereo not given),inactive,–
CC(C)(C)c1cc(O)c(C(C)(C)C)cc1O,inactive,–
O=C(O)Cc1ccccc1Nc1c(Cl)cccc1Cl,inactive,–

# Target: Ratio of Nucleoli Translocation and Cytoplasm, AR (gene 367) (UniProt P10275)
# Assay: UPITT_HCI_U2OS_AR_TIF2_Nucleoli_Cytoplasm_Ratio_Antagonist: University of Pittsburgh U2OS Androgen Receptor-Transcriptional Intermediary Factor 2 (AR-TIF2) Antagonism High Content Imaging Assay for Ratio of Nucleoli Translocation and Cytoplasm (AID 2283999);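 also: antagonists lower the DHT-driven ratio of nucleolar to cytoplasmic red signal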
# Procedure, shortened: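 U2OS cells co-expressing RFP-tagged human AR and GFP-tagged TIF2, antagonist mode with DHT as baseline. Nucleolar-to-cytoplasmic red fluorescence ratio imaged by high-content microscopy; final compound 20 uM (0.2% DMSO) primary, 0.195–50 uM (0.5% DMSO) concentration-response.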
# Chain of Ratio of Nucleoli Translocation and Cytoplasm, AR (gene 367) (P10275 whole entry, looked up): as above
row,SMILES,outcome
1,CN[C@H]1CC[C@@H](c2ccc(Cl)c(Cl)c2)c2ccc(S(N)(=O)=O)cc21,inactive
2,COc1ccc(S(=O)(=O)N2C(=O)[C@@](c3ccccc3OC)(N3C[C@H](O)C[C@H]3C(=O)N(C)C)c3cc(Cl)ccc32)c(OC)c1,inactive
3,COc1cc(-c2nc(NC(=O)c3cc4cc(C)cc(C)c4n3CC(=O)O)sc2CCC2CCCCC2)c(OC)cc1Cl,inactive
4,Cc1ccc(C)c(O)c1C,inactive
5,CNC(=O)[C@H]1O[C@@H](n2cnc3c(NCc4cc(Cl)ccc4OCc4cc(C)no4)ncnc32)[C@H](O)[C@@H]1N,inactive
6,Cc1ccc(C)c(C)c1,inactive
7,CCOc1ccc2c(c1)C(C)=CC(C)(C)N2,inactive
8,COc1cc(C=O)ccc1O,inactive
9,COc1ccc(C)cc1N,inactive
10,Cc1ccc(N(C)C)cc1,inactive
11,Cc1cccc(C)c1O,inactive
12,Cc1nc(-c2ccc3c(c2)CCN(CCC2CCC(NC(=O)/C=C/c4ccc(F)cc4)CC2)CC3)no1 (stereo not given),inactive
13,Cc1cccc([N+](=O)[O-])c1C,inactive
14,O=C(O)Cc1ccccc1Nc1c(Cl)cccc1Cl,inactive

# Target: Ratio of Nucleoli Translocation and Cytoplasm, AR (gene 367) (UniProt P10275)
# Assay: UPITT_HCI_U2OS_AR_TIF2_Nucleoli_Cytoplasm_Ratio_Agonist: University of Pittsburgh U2OS Androgen Receptor-Transcriptional Intermediary Factor 2 (AR-TIF2) Agonism High Content Imaging Assay for Ratio of Nucleoli Translocation and Cytoplasm (AID 2284000);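 also: hits raise the red nucleolar to cytoplasm ratio above vehicle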
# Procedure, shortened: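 Read-out first: nucleolar-to-cytoplasm ratio of red (AR-RFP) signal, quantified by high-content imaging in U2OS cells co-expressing TIF2-GFP. Activity is scored as signal increase over DMSO. Single-point screening used 20 uM final (0.2% DMSO).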
row,SMILES,outcome
1,CCCCCCCCCCC,inactive
2,CN[C@H]1CC[C@@H](c2ccc(Cl)c(Cl)c2)c2ccc(S(N)(=O)=O)cc21,inactive
3,COc1ccc(S(=O)(=O)N2C(=O)[C@@](c3ccccc3OC)(N3C[C@H](O)C[C@H]3C(=O)N(C)C)c3cc(Cl)ccc32)c(OC)c1,inactive
4,COc1cc(-c2nc(NC(=O)c3cc4cc(C)cc(C)c4n3CC(=O)O)sc2CCC2CCCCC2)c(OC)cc1Cl,inactive
5,Cc1ccc(C)c(O)c1C,inactive
6,CNC(=O)[C@H]1O[C@@H](n2cnc3c(NCc4cc(Cl)ccc4OCc4cc(C)no4)ncnc32)[C@H](O)[C@@H]1N,inactive
7,Cc1ccc(C)c(C)c1,inactive
8,CCOc1ccc2c(c1)C(C)=CC(C)(C)N2,inactive
9,Cc1ccc(N(C)C)cc1,inactive
10,COCCOCCOC,inactive
11,Cc1nc(-c2ccc3c(c2)CCN(CCC2CCC(NC(=O)/C=C/c4ccc(F)cc4)CC2)CC3)no1 (stereo not given),inactive
12,Cc1cccc([N+](=O)[O-])c1C,inactive
13,CC(C)(C)c1cc(O)c(C(C)(C)C)cc1O,inactive
14,O=C(O)Cc1ccccc1Nc1c(Cl)cccc1Cl,inactive
